Among all 340,000 compounds or so, about 2,100 (0.62%) were called active. A selection follows. Entries with a potency or affinity are not part of this list. Values without a mark were called inactive.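 The calls were made as follows: active = first-screen hits whose inhibition reached a set limit at any dose in the follow-up dose series; inconclusive = inhibition above the set first-screen limit but never retested; inactive = the rest.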

The values that follow come from PubChem BioAssay AID624330 (Southern Research Specialized Biocontainment Screening …, 2012).

This assay deals with Rac GTPase-activating protein 1 (Homo sapiens) (UniProt Q9H0H5). Nature of the assay: blockers of MgcRacGAP-driven Rac1 GTP hydrolysis – biochemical, ADP Hunter fluorescence, primary and confirmatory, confirmation (AID 624330).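 Also: fluorescence reports GDP produced by GAP-driven GTP hydrolysis.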 To be noted: MgcRacGAP-stimulated Rac1 GTP hydrolysis, at 30 µM, hits give high values, GST-tagged Rac1 F28L mutant substrate.
Rac GTPase-activating protein 1 (Homo sapiens), sequence (Q9H0H5 whole entry, looked up): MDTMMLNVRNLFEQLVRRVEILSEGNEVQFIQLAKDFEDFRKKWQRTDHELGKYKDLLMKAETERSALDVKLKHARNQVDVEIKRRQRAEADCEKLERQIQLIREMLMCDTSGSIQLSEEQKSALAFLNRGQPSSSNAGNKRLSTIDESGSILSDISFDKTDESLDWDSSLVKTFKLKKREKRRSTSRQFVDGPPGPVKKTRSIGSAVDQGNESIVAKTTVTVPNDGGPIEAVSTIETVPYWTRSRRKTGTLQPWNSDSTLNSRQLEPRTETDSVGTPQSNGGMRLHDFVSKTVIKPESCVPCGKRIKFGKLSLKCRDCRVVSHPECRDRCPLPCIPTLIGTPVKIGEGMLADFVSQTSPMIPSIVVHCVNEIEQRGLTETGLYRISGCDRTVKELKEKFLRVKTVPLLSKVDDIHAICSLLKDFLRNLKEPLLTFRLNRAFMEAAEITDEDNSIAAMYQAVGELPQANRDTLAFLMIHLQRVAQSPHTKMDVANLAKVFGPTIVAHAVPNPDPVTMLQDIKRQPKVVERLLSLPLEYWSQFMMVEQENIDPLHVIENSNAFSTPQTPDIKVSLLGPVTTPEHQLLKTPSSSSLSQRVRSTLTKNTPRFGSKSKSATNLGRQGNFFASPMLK
The inhibition is the drop in the measured response relative to a control, in per cent. Take `O=C(COC(=O)c1cc(=O)[nH]c(=O)[nH]1)NCc1ccccc1`: the inhibition was 3.71%.

For `O=C(Nc1nnc(-c2ccncc2)s1)C1CCCO1` (stereo not given), the inhibition was 2.37%. Turning to `CC(C)CN(C(=O)COC(=O)c1cc(=O)[nH]c2ccccc12)c1c(N)n(Cc2ccccc2)c(=O)[nH]c1=O`, the inhibition is 4.11%.

As for `CCOc1ccc(OCC(O)CNC2CCN(Cc3ccccc3)CC2)cc1` (stereo not given), the inhibition was 7.46%. `COc1ccc(CNCC(O)COc2ccc(C(C)(C)c3ccccc3)cc2)cc1` (stereo not given): the inhibition was 26.6%.

Turning to `CC(C)(c1ccccc1)c1ccc(OCC(O)CN2CCCC2)cc1` (stereo not given), the inhibition is 9.77%. As to `OC(CNCCc1ccccc1)COc1ccc(OCC(O)CNCCc2ccccc2)cc1` (stereo not given), the inhibition is 8.04%.

Turning to `CCCCCC(=O)C(=O)c1ccc(O)cc1O`, the inhibition is -2.38%. For `O=C(NNC(=O)c1cccnc1)NC1CCCCC1` the value was 7.92%; for `CSc1cccc(NS(=O)(=O)c2cc(Br)cnc2N)c1`, -1.74%; for `O=C(Nc1ccc(N2CCCCCC2)cc1)c1ccccc1Cl`, 20.3%. The same measure for `O=C(Nc1ccc(N2CCCCC2)cc1)c1ccccc1`: 36.6%; for `CC(=O)N1CCN(c2ccc(NC(=O)c3ccccc3C)cc2)CC1`: 9.24%; for `O=C(Nc1ccc(N2CCCCC2)cc1)c1ccc(F)cc1`: 4.29%. For the molecule `CC(c1ccncn1)N(C)C(=O)c1ccc2oc(Cc3ccccc3)nc2c1` (stereo not given), the inhibition is 6.98%. With `CC1CCCCC1NC(=O)CN(C)S(=O)(=O)c1cccc2nsnc12` (stereo not given), the inhibition was 9.08%. In the case of `COc1ccc(/C=N/NC(=O)C(=O)N2CCCCCC2)cc1O`, the inhibition was 11.9%. With `COc1ccc(/C=N/NC(=S)NCC2CCCO2)cc1` (stereo not given), the inhibition was 5.53%. Turning to `S=C(NCc1ccco1)N/N=C/c1ccc(Cl)cc1`, the inhibition is 17.1%. For `COc1cc(/C=N/NC(=S)NCC2CCCO2)cc(OC)c1OC` (stereo not given) the value was 7.93%.

In the case of `CCOc1ccc(/C=N/NC(=O)CN2CCCCC2)cc1OCC`, the inhibition was 10.1%. Regarding `COc1ccc(/C=N/NC(=O)C(=O)N2CCCC2)cc1OC`, the inhibition is 7.5%. Consider `S=C(NCc1ccco1)N/N=C/c1ccncc1`, for which the inhibition was 2.98%. Consider `CCCOc1ccc(/C=N/NC(=O)CN2CCCCC2)cc1OCC`, for which the inhibition was 0.56%. For `Cc1ccc(C2CN(CCC(N)=O)C(=O)CO2)cc1` (stereo not given) the value was 3.49%; for `CC1CCCCC1NC(=O)CCCCCn1c(=S)[nH]c2ccsc2c1=O` (stereo not given), 6.67%. The same measure for `CC1=C([N+](=O)[O-])C(c2ccccc2C(F)(F)F)NC(=O)N1C` (stereo not given): 2.05%; for `COc1ccc2c(C)cc(SCC(=O)NC3CCCCC3)nc2c1`: 3.25%. With `O=C(CN1C(=O)COc2ccccc21)N1CCc2ccccc2C1`, the inhibition was 2.34%. Take `O=C(NCCc1csc(-c2ccccc2)n1)c1ccc(Br)o1`: the inhibition is 9.81%. On to `O=C(COC(=O)c1ccc(F)c(S(=O)(=O)N2CCOCC2)c1)NCc1ccc(Cl)cc1`, for which the inhibition is -1.94%.

On to `N#CCCn1cc(C(=O)Nc2ccc([N+](=O)[O-])cc2)c(-c2cccs2)n1`, for which the inhibition was 4.36%. With `C[C@@H]1CN([C@H](C)CO)C(=O)c2cc(Br)cnc2O[C@@H]1CN(C)C(=O)c1ccccc1`, the inhibition was 14.7%. The same measure for `Cn1c(=O)cc(OCCCC(=O)NCCCN2CCN(Cc3ccccc3)CC2)c2ccccc21`: 2.96%; for `O=C(N/N=C/c1cccc(O)c1)C(=O)N1CCCCCC1`: 0.3%. Regarding `COc1cc(/C=N/NC(=O)C(=O)NCC2CCCO2)cc(Cl)c1O` (stereo not given), the inhibition was 21.6%. In the case of `C=CCOc1ccc(/C=N/NC(=O)C(=O)N2CCCCCC2)cc1OC`, the inhibition was 2.52%. Consider `O=C(NCC1CCCO1)C(=O)N/N=C/c1ccc(O)c(Cl)c1` (stereo not given), for which the inhibition was 26.7%.

Consider `CCN(Cc1nc(-c2ccc(C)cc2)no1)C(=O)c1ccco1`, for which the inhibition is 2.23%.

Consider `Cc1nnc(NC(=O)CSc2ccccc2N)s1`, for which the inhibition was 6.42%.

Consider `CCOc1cccc2cc(C(=O)N3CCOCC3)c(=O)oc12`, for which the inhibition is 5.1%. Regarding `O=C(Cn1cccc1C(=O)c1ccccc1)NCc1cccnc1`, the inhibition is 14.8%.

On to `O=C(CSc1nc2ccccc2[nH]1)Nc1c(F)c(F)c(F)c(F)c1F`, for which the inhibition was 1.98%.

As to `COc1ccccc1S(=O)(=O)Cc1ccc(C(=O)NC2CCCCC2)o1`, the inhibition is 5.84%. Consider `CCOC(=O)C1CCN(Cc2ccc(O)c(OC)c2)CC1`, for which the inhibition was 27.4%.

On to `COc1ccc(CN2CCC(C(=O)N3CCCC(C)C3)CC2)cc1OC` (stereo not given), for which the inhibition is 12.3%. Take `COc1cc(CN2CCCCCC2)cc(Br)c1O`: the inhibition was 15.4%. The same measure for `CCOc1cc(CN2CCC(N3CCC(C(=O)NC4CC4)CC3)CC2)ccc1O`: 17.9%; for `COc1cc(CN2CCC(C(=O)N3CCCC(C)C3)CC2)cc(OC)c1O` (stereo not given): 26.8%; for `COc1cc(CN2CCC(C(=O)NC3CCCC3)CC2)cc(OC)c1O`: 23.1%. For `COCc1cc(C(C)=O)ccc1OCC(=O)Nc1ccc(NC(C)=O)cc1` the value was 1.37%.

Regarding `CC(NC(=O)c1ccc(Br)o1)c1ccccc1` (stereo not given), the inhibition was 7.96%. In the case of `CCC(=O)N(CCc1ccccc1)Cc1cc2cc3c(cc2[nH]c1=O)OCO3`, the inhibition is 8.92%. Consider `N#CC(=Cc1ccccn1)c1nc(-c2ccc(Cl)cc2)cs1`, for which the inhibition is 6.28%.

For `Cc1ccc(C(=O)NCC(=O)NCC(=O)OCc2ccc(Cl)cc2)cc1`, the inhibition was 8.02%. In the case of `O=C(CCCn1c(=O)[nH]c2ccccc2c1=O)NCCSCc1ccccc1`, the inhibition is -5.64%. As for `Cn1c(=O)[nH]c2c(cnn2C)c1=O`, the inhibition was -2.19%. With `CCCn1c(N)c(Br)c(=O)[nH]c1=O`, the inhibition is 12.3%. Regarding `Cn1nnnc1SCCNC(=O)C1CCC(=O)N(Cc2ccccc2F)C1` (stereo not given), the inhibition was 11%.

Regarding `Cc1cc(Nc2cccc([N+](=O)[O-])c2)c2ccccc2n1`, the inhibition is 13.8%. With `Cc1cc(Nc2ccc([N+](=O)[O-])cc2)c2ccccc2n1`, the inhibition was 4.06%. Take `O=C(c1cccc(S(=O)(=O)N2CCc3ccccc32)c1)N1CCN(CCO)CC1`: the inhibition is 1.12%. Consider `O=C(NNc1c2ccccc2nc2ccccc12)c1ccccc1Cl`, for which the inhibition is 8.54%. The same measure for `O=C(NNc1c2ccccc2nc2ccccc12)c1ccccc1O`: 9.79%. Turning to `Cc1ccc(S(=O)(=O)NCC(=O)N(CC2CCCO2)C(C(=O)NC2CCCC2)C(C)C)cc1` (stereo not given), the inhibition is -2.26%.

Take `N#CCCN1CCn2c1nc1ccccc12`: the inhibition is 7.51%. Turning to `N#CCCN1CCN(CCC#N)C1=S`, the inhibition is -2.38%. Take `COc1ccc(Cc2nc3c4c(ncn3n2)Oc2c(ccc3ccccc23)C4c2ccc(OC)c(OC)c2)cc1` (stereo not given): the inhibition is 0.4%.

As for `COc1cccc(-c2nnc(NC(=O)CCS(=O)(=O)c3ccc(F)cc3)o2)c1`, the inhibition was 9.6%.

Regarding `OCC[C@H]1C[C@H](O)[C@@H](O)[C@]2(CCCc3ccccc3O2)O1`, the inhibition is 6.49%. As for `CC(C)(C)N(Cc1ccccc1)C(=O)COC(=O)/C=C/c1ccc2c(c1)OCO2`, the inhibition was 7.28%. In the case of `CC(NC(=O)N(Cc1ccccc1)Cc1ccc2c(c1)OCO2)(C(F)(F)F)C(F)(F)F`, the inhibition was -1.55%. With `CSc1cccc(NC(=O)COC(=O)C2CCN(S(=O)(=O)c3ccccc3)CC2)c1`, the inhibition was 3.95%. The same measure for `CC[C@H]1CN2CCc3cc(OC)c(OC)cc3[C@@H]2C[C@@H]1C[C@H]1NCCc2cc(OC)c(OC)cc21`: -1.46%; for `CC[C@H]1CN2CCc3cc(OC)c(OC)cc3C2C[C@@H]1C[C@H]1NCCc2cc(OC)c(OC)cc21` (stereo not given in full): 5.06%; for `Cc1ccc(NC(=S)N=Nc2c(O)[nH]c3ccccc23)cc1`: 9.95%. The same measure for `Oc1[nH]c2ccc(Br)cc2c1N=NC(=S)Nc1ccc(F)cc1`: 2.02%; for `Oc1cccc(NC(=S)N=Nc2c(O)[nH]c3ccc(Br)cc23)c1`: 21.1%; for `COc1ccc(NC(=S)N=Nc2c(O)[nH]c3ccccc23)cc1`: 19.4%.

For `CC(=O)n1cc(/C=N/NC(=O)c2ccc([N+](=O)[O-])cc2)c2ccccc21`, the inhibition is 7.25%. Consider `CCOC(=O)c1ccc(NC(=S)N(CCCN2CCCC(C)C2)Cc2ccco2)cc1` (stereo not given), for which the inhibition was 3.37%. With `Cc1ccc(-c2cc3c(nn2)-c2ccccc2C3=O)cc1`, the inhibition was 11.8%. Consider `CC1CCC2(CC1)NC(=O)N(CC(=O)Nc1cccc(S(=O)(=O)N3CCCC3)c1)C2=O` (stereo not given), for which the inhibition was 4.59%. For `CCOc1ccc(-n2nc(C(=O)NC3CCCCC3)c3ccccc3c2=O)cc1`, the inhibition was -4.66%. Regarding `Nc1[nH]c(=S)nc2nc(-c3ccccc3)c(-c3ccccc3)nc12`, the inhibition was 9.86%. Take `Nc1nc(N)c2nc(-c3ccccc3)c(N)nc2n1`: the inhibition is 4.54%. As to `COCC1CCCCC1OS(N)(=O)=O` (stereo not given), the inhibition was 10.2%. For `Nc1ccc(Cc2ccc(N)c(C(=O)O)c2)cc1C(=O)O` the value was 7.39%. Consider `Nc1ccc(Cc2ccc(N)c(O)c2)cc1O`, for which the inhibition was -7.75%. With `N#Cc1cc(C(=O)Cc2ccccc2)c[nH]1`, the inhibition was -3.54%.

For the molecule `COc1cccc(C(=O)C2CCCN(C(=O)c3ccc(C#CC(C)(C)O)cc3)C2)c1` (stereo not given), the inhibition was 1.51%. As for `COc1ccc(C(=O)N2c3ccccc3CC2C)cc1OC` (stereo not given), the inhibition is 3.63%.

With `O=C(c1ccccc1)N1CCN(C2CCCCCC2)CC1`, the inhibition is 25.4%. Turning to `COc1cccc(C(=O)N2CCN(C3CCC(c4ccccc4)CC3)CC2)c1` (stereo not given), the inhibition is 14.9%. For `O=C(c1ccc(F)cc1)N1CCN(C2CCC(c3ccccc3)CC2)CC1` (stereo not given) the value was 12.1%.

Regarding `COc1cc(OC)cc(C(=O)N2CCN(C3CCCCC3)CC2)c1`, the inhibition is 19.9%. Take `O=C(c1ccc(F)cc1)N1CCC(N2CCCCCC2)CC1`: the inhibition was 11%. Turning to `O=C(c1ccc([N+](=O)[O-])cc1)N1CCCC1`, the inhibition is 13.8%. For the molecule `O=C(c1ccccc1)N1CCN(C2CCCCC2)CC1`, the inhibition is 44.8%. On to `CC1CCCC(N2CCN(C(=O)c3ccc(F)cc3)CC2)C1` (stereo not given), for which the inhibition was 19.6%.
